# Screening data from PubChem.
# eLon inh: inhibits E. coli Lon protease; purified E. coli Lon protease, fluorescence polarization; inhibition, % at 7.94 µM; P0A9M0; 360,000 tested, 0.42% active; AID 602123; in the data active = inhibition above about 13%, passing the limit was not always enough;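 note: 0% = enzyme with probe and DMSO and 100% = no enzyme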
# IDE cell inh: inhibitors of human insulin-degrading enzyme in cells; 320,000 tested, 0.41% active; HEK cells, FAbetaB cleavage, fluorescence polarization; inhibition, % at 5.59 µM;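 active = percent inhibition above the average of all tested compounds plus 3 SD, set per screening campaign, cut at about 16% in these data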;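 note: IDE supplied by intact live HEK cells; FP after avidin binding of uncleaved biotin substrate so inhibition keeps polarization high; 0% = DMSO wells and 100% = 60 µM reference IDE inhibitor Ii1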
# Rin1 Abl inh: human Rin1-Abl interaction inhibition; 360,000 tested, 0.4% active; TR-FRET Rin1/Abl binding, biochemical; inhibition, % at 7.35 µM; P00519+Q13671; AID 588664; in the data active = inhibition above about 5%, passing the limit was not always enough
# PKA-R1A act: PKA-R1A complex activation; activation, % at 11.4 µM; PKA-R1A dissociation, Cy5-IP20 fluorescence polarization; scaled: DMSO 0%, 113 µM cGMP 100%; P00514+P68181; 340,000 tested, 0.083% active;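 active = percent activation above the mean of all tested compounds plus 3 SD, cut at about 19% in these data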;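 note: higher means more PKAc released from R1A so a rise in polarization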
# PKA-R2B act: activates the human PKA-R2B holoenzyme complex; PKA-R2B holoenzyme dissociation, Cy5-IP20 fluorescence polarization; R2B truncated from residue 108, S112A mutant; 0% DMSO only, 100% 113 µM cGMP; activation, % at 11.4 µM; 340,000 tested, 0.079% active;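 active = activation above a cutoff set at the mean over all compounds plus 3 SD, cut at about 18% in these data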;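 note: higher means more holoenzyme dissociation and a rise in polarization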
# Target sequence (P31323 whole entry, looked up, other chains not shown, the tested form may be a part): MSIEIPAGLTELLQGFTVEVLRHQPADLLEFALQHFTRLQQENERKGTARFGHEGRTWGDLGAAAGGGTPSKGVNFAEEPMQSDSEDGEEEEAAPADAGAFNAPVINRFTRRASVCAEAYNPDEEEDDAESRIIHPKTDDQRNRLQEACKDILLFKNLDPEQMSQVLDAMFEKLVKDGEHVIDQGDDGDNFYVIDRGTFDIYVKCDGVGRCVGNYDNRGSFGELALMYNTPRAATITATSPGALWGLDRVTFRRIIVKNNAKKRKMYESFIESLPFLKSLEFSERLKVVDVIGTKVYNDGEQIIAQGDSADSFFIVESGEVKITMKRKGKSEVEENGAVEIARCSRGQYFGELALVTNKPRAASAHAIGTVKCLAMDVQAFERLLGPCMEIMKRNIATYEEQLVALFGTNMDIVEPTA
# IDE cell activ: IDE (human) activation, cell-based. P14735. HEK cells, FAbeta-B cleavage, fluorescence polarization; 0% vehicle, 100% cell-free pure enzyme wells. 340,000 tested, 0.073% active. activation, % at 5.96 µM;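 active = activation above the mean of all tested compounds plus 3 SD, set per screening campaign, cut at about 17% in these data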
# IDE cell inh cf: confirmation of human insulin-degrading enzyme inhibitors in cells; inhibition, % at 5.59 µM; HEK cells, FAbetaB cleavage, fluorescence polarization; 1,200 tested, 51% active; AID 435028; shares compounds with IDE cell inh;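 active = mean inhibition across triplicate wells above the cutoff set by the earlier primary insulin-degrading enzyme screen, cut at about 16% in these data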;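 note: 0% = DMSO wells and 100% = 60 µM reference IDE inhibitor Ii1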
# HEK293 tox: counter-screen for IDE inhibitors: cytotoxicity in HEK cells; shares compounds with IDE cell inh; HEK293 cytotoxicity, ATP luminescence; inhibition, % at 5.59 µM; 1,200 tested, 28% active; AID 449730; in the data active = inhibition above about 22%;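 note: 0% = vehicle wells and 100% = reference cytotoxic drug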
# Active calls of the source: *; i = inactive; x = no result given. An excerpt weighted towards active compounds, which were near 1.3% of everything screened.
SMILES,eLon inh,IDE cell inh,Rin1 Abl inh,PKA-R1A act,PKA-R2B act,IDE cell activ,IDE cell inh cf,HEK293 tox
CCCCOc1ccc(C(=O)Nc2cc(C)c(OCC(=O)N3CCOCC3)c(C)c2)cc1,1.6,38.7*,1.9,6.6,-2.2,-16.6,10.2,24.9*
Cc1ccc(C)c(S(=O)(=O)N2CCCC2CNC(=O)c2ccc([N+](=O)[O-])cc2)c1 (stereo unspecified),2.1,-4.3,2.5,-4.7,-3.8,3.6,x,x
Cc1ccccc1N1CC(C(=O)Nc2ccc(S(=O)(=O)N3CCOCC3)cc2)CC1=O (stereo unspecified),-0.8,3.5,1.1,-6.2,2.9,3.7,x,x
CCOc1ccc2nc(NC(=O)Cn3cnc4c3c(=O)n(C)c(=O)n4C)sc2c1,9.2,19.5*,1.3,-5.1,-0.8,-18.2,-1.8,10.1
O=C(c1ccc2ncsc2c1)N1CCN(c2nc3ccccc3s2)CC1,-11.6,24.5*,1.7,-13.2,5.2,-17.8,13.1,41.9*
c1ccc(C[n+]2csc3ccccc32)cc1,-8.9,26.1*,-1.8,-4.4,0.2,-38.4,11.0,9.6
O=C(CCN1C(=O)C2C3C=CC(C3)C2C1=O)N1CCCCC1 (stereo unspecified),4.6,-4.6,-2.1,-2.1,-0.8,2.8,x,x
Cc1nc2c(ccc3nc(NC(=O)c4ccc5c(c4)OCCO5)sc32)s1,-4.7,18.8*,-1.1,-9.5,2.2,-21.4,5.6,31.3*
Cc1sc2nc(C)n(/N=C/c3ccccc3)c(=O)c2c1C,-1.6,16.2*,-2.2,-11.6,0.8,-10.8,10.2,12.9
COC(=O)CCC(=O)Nc1ccc(C)cc1OC(=O)CCC(=O)OC,-1.0,2.7,0.9,1.8,0.0,1.7,x,x
COc1ccc(-c2noc(=O)n2Cc2ccccc2Cl)cc1,1.1,1.2,-1.3,-4.1,-8.8,-3.8,x,x
Clc1ccc(/C=C/c2ncc[nH]2)c(Cl)c1,-11.9,17.8*,-1.7,4.9,-1.6,-18.3,7.6,18.9
COc1cc(/C=C2\C(=O)N(C)C(=S)N2C)ccc1O,-84.3,19.0*,-0.5,3.2,-3.8,-8.2,31.0*,11.9
O=C1CC(C2CCCO2)C(=O)N1Cc1ccccc1 (stereo unspecified),-3.1,0.3,2.2,-15.4,-10.1,-0.4,x,x
C=CCN1CCN(C(=O)c2oc3ccccc3c2C)CC1,-0.3,-0.1,-0.8,-6.7,-0.3,-7.5,x,x
Cn1c(N)c(C(=O)CSc2nc(N)cc(N)n2)c(=O)n(C)c1=O,6.2,20.8*,5.1,5.2,1.0,-31.5,7.7,8.6
CC1(C)CC(=O)C2=C(C1)N(c1ccc(F)cc1)C(=O)C2(O)C(F)(F)F (stereo unspecified),-5.5,1.9,2.7,-12.2,12.8,-3.2,x,x
Clc1ccc2[nH]c3c(NCCCN4CCOCC4)ncnc3c2c1,-9.4,41.8*,-4.2,-4.6,-8.3,-8.8,16.8*,20.9
O=C1c2ccccc2C(Nc2ccc3nc(-c4cccnc4)[nH]c3c2)N1Cc1ccco1 (stereo unspecified),-4.0,-9.2,1.1,-6.3,-4.1,18.4*,x,x
CCOC(=O)c1ccc(NC(=O)Cn2nc(C)c3ccccc3c2=O)cc1,-3.8,1.2,4.0,-3.1,3.6,0.4,x,x
Cc1nn(-c2ccccc2)c(C)c1C(=O)OCC(=O)Nc1ccccc1,-5.8,-1.7,1.9,-2.8,-2.0,4.9,x,x
CCN(CC)C(=O)CCSc1nnc(-c2ccncc2)o1,-5.0,-1.6,1.0,-0.6,-1.3,-3.7,x,x
CN(C)c1ccc(C2C=C(c3ccc(Cl)cc3OC(F)F)Nc3ncnn32)cc1 (stereo unspecified),-46.9,21.0*,-1.2,5.4,2.1,-22.1,28.3*,60.7*
COc1cc(/C=C(\C#N)c2nc3ccccc3[nH]2)ccc1OC(=O)c1ccco1,-63.2,114.3*,-0.7,0.6,6.5,-107.1,153.3*,11.7
COc1ccc(NC(=O)NC2CCCc3ccccc32)c(OC)c1 (stereo unspecified),-6.3,-0.9,-0.3,-1.8,-2.1,2.3,x,x
SMILES,eLon inh,IDE cell inh,Rin1 Abl inh,PKA-R1A act,PKA-R2B act,IDE cell activ,IDE cell inh cf,HEK293 tox
O=C1c2ccccc2C(=O)N1CCN1CCCCC1,3.1,-3.7,-0.1,4.8,1.7,3.4,x,x
COC(=O)c1c(NS(=O)(=O)c2cccs2)sc2c1CCCC2,6.9,18.2*,-1.7,-7.3,-10.7,3.4,5.8,10.3
Cc1ccsc1C(=O)OCC(=O)N(Cc1ccccc1)C(C)C,7.5,16.3*,1.8,-7.5,6.0,2.4,2.7,12.4
Cc1c(N2C(=O)/C(=C\c3ccc(N(C)C)cc3)N(C)C2=S)c(=O)n(-c2ccccc2)n1C,-390.3,53.3*,-23.3,-0.1,-0.3,-35.5,40.2*,13.4
O=C(/C=C/c1ccc(Cl)cc1)NC(=S)Nc1ccc(NC(=O)c2ccco2)cc1,1.2,43.4*,0.6,8.1,3.7,-20.4,16.7*,77.4*
O=C1C=C(c2cccc3c2sc2ccccc23)C[C@@H](c2ccc(Cl)cc2)C1,0.8,6.1,1.8,1.5,-7.8,22.7*,x,x
O=C(CSc1nnc(CNC(=O)c2cccc(C(F)(F)F)c2)o1)NCc1ccco1,7.1,1.1,1.5,-8.6,-0.3,-0.8,x,x
CC(C)CCn1nnnc1CN1CCN(C(=O)c2ccco2)CC1,7.3,-4.8,-1.6,5.4,1.7,2.6,x,x
COc1ccc(NC(=O)c2sc3nc(-c4cccnc4)ccc3c2N)cc1OC,-135.1,18.6*,-1.9,1.3,1.9,-4.3,13.1,18.0
CN1CCN(c2nc3ccccn3c(=O)c2/C=C(\C#N)S(=O)(=O)c2ccc(Cl)cc2)CC1,-0.4,-4.2,-5.2,0.4,6.1,-2.7,x,x
Cc1cc(C)cc(-n2c(O)c(C=NC3CCS(=O)(=O)C3)c3ccccc3c2=O)c1 (stereo unspecified),11.0,-4.9,1.9,-0.3,-4.0,8.6,x,x
COc1cc(C=O)ccc1OC(=O)c1ccncc1,8.5,-0.8,-2.4,-4.9,-0.7,-4.1,x,x
CCc1ccc(O)c(N=Cc2ccccc2O)c1,-9.2,-3.1,3.5,6.3,-13.4,5.5,x,x
O=C(NC(=S)Nc1cccc([N+](=O)[O-])c1)c1ccccc1,2.8,5.1,0.3,x,x,x,x,x
O=C(CN1CCN(CN2C(=O)NC3(CCCCCC3)C2=O)CC1)Nc1cccc(F)c1,-15.1,-2.5,3.4,6.0,0.5,0.2,x,x
